Data taken from the supplement of paper PMC4466140.

biological target: AgAbp1; assay: SPOT peptide array binding signal intensity (averaged, normalized) (arbitrary units (background-subtracted, floor 0; scale differs between SH3 domains)); higher = stronger binding of the SH3 domain to the peptide
Outline: (§1)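 The binding signal is the normalized, background-subtracted spot intensity averaged over replicates; its arbitrary units differ between domains. It was obtained by incubating 10 μg/ml GST-fused SH3 domains from four yeast species overnight at 4°C in TBS-based blocking buffer on cellulose membranes with synthetic 15-mer peptides, cysteines replaced by serines, then detecting with anti-GST antibody, HRP anti-mouse secondary and luminol.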

Binder | SPOT peptide array binding signal intensity
AVPPPPPPPPLPESL | 8.5
HVRRSILALPLGVLL | 8

biological target: AgBbc1; assay: as above
Outline: as §1

Binder | SPOT peptide array binding signal intensity
AVPPPPPPPPLPESL | 0.5
HVRRSILALPLGVLL | 2.75

biological target: AgBem1-D1; assay: as above
Outline: as §1

Binder | SPOT peptide array binding signal intensity
AVPPPPPPPPLPESL | ≤ 0
HVRRSILALPLGVLL | 39

biological target: AgBzz1-D1; assay: as above
Outline: as §1

Binder | SPOT peptide array binding signal intensity
AVPPPPPPPPLPESL | 1
HVRRSILALPLGVLL | ≤ 0

biological target: AgBzz1-D2; assay: as above
Outline: as §1

Binder | SPOT peptide array binding signal intensity
AVPPPPPPPPLPESL | 5.5
HVRRSILALPLGVLL | 2.5

biological target: AgCyk3; assay: as above
Outline: as §1

Binder | SPOT peptide array binding signal intensity
AVPPPPPPPPLPESL | ≤ 0
HVRRSILALPLGVLL | 1

biological target: AgFus1; assay: as above
Outline: as §1

Binder | SPOT peptide array binding signal intensity
AVPPPPPPPPLPESL | 2
HVRRSILALPLGVLL | 605

biological target: AgHof1; assay: as above
Outline: as §1

Binder | SPOT peptide array binding signal intensity
AVPPPPPPPPLPESL | 182
HVRRSILALPLGVLL | 22.8

biological target: AgHse1; assay: as above
Outline: as §1

Binder | SPOT peptide array binding signal intensity
AVPPPPPPPPLPESL | 26
HVRRSILALPLGVLL | 325

biological target: AgLsb1; assay: as above
Outline: as §1

Binder | SPOT peptide array binding signal intensity
AVPPPPPPPPLPESL | 0.5
HVRRSILALPLGVLL | 61.5

biological target: AgLsb4; assay: as above
Outline: as §1

Binder | SPOT peptide array binding signal intensity
AVPPPPPPPPLPESL | 3
HVRRSILALPLGVLL | 201

biological target: AgMyo5; assay: as above
Outline: as §1

Binder | SPOT peptide array binding signal intensity
AVPPPPPPPPLPESL | 188
HVRRSILALPLGVLL | ≤ 0

biological target: AgNbp2; assay: as above
Outline: as §1

Binder | SPOT peptide array binding signal intensity
AVPPPPPPPPLPESL | 18
HVRRSILALPLGVLL | 57

biological target: AgRvs167; assay: as above
Outline: as §1

Binder | SPOT peptide array binding signal intensity
AVPPPPPPPPLPESL | 0.667
HVRRSILALPLGVLL | 0.5

biological target: AgSho1; assay: as above
Outline: as §1

Binder | SPOT peptide array binding signal intensity
AVPPPPPPPPLPESL | 1
HVRRSILALPLGVLL | 64

biological target: AgSla1-D1-D2; assay: as above
Outline: as §1

Binder | SPOT peptide array binding signal intensity
AVPPPPPPPPLPESL | ≤ 0
HVRRSILALPLGVLL | 6

biological target: AgSla1-D3; assay: as above
Outline: as §1

Binder | SPOT peptide array binding signal intensity
AVPPPPPPPPLPESL | 2
HVRRSILALPLGVLL | 5

biological target: CaAbp1-D1; assay: as above
Outline: as §1

Binder | SPOT peptide array binding signal intensity
AVPPPPPPPPLPESL | 1
HVRRSILALPLGVLL | 120

biological target: CaAbp1-D2; assay: as above
Outline: as §1

Binder | SPOT peptide array binding signal intensity
AVPPPPPPPPLPESL | 1
HVRRSILALPLGVLL | 85

biological target: CaBbc1; assay: as above
Outline: as §1

Binder | SPOT peptide array binding signal intensity
AVPPPPPPPPLPESL | ≤ 0
HVRRSILALPLGVLL | 10

biological target: CaBem1-D1; assay: as above
Outline: as §1

Binder | SPOT peptide array binding signal intensity
AVPPPPPPPPLPESL | 1
HVRRSILALPLGVLL | 10

biological target: CaBzz1-D1; assay: as above
Outline: as §1

Binder | SPOT peptide array binding signal intensity
AVPPPPPPPPLPESL | 951
HVRRSILALPLGVLL | 21

biological target: CaBzz1-D2; assay: as above
Outline: as §1

Binder | SPOT peptide array binding signal intensity
AVPPPPPPPPLPESL | 158
HVRRSILALPLGVLL | 22

biological target: CaCyk3; assay: as above
Outline: as §1

Binder | SPOT peptide array binding signal intensity
AVPPPPPPPPLPESL | ≤ 0
HVRRSILALPLGVLL | 3

biological target: CaFus1; assay: as above
Outline: as §1

Binder | SPOT peptide array binding signal intensity
AVPPPPPPPPLPESL | 2
HVRRSILALPLGVLL | 2060

biological target: CaHof1; assay: as above
Outline: as §1

Binder | SPOT peptide array binding signal intensity
AVPPPPPPPPLPESL | 0.5
HVRRSILALPLGVLL | ≤ 0

biological target: CaHse1; assay: as above
Outline: as §1

Binder | SPOT peptide array binding signal intensity
AVPPPPPPPPLPESL | 4.75
HVRRSILALPLGVLL | 25

biological target: CaLsb1; assay: as above
Outline: as §1

Binder | SPOT peptide array binding signal intensity
AVPPPPPPPPLPESL | 0.5
HVRRSILALPLGVLL | 0.25

biological target: CaLsb4; assay: as above
Outline: as §1

Binder | SPOT peptide array binding signal intensity
AVPPPPPPPPLPESL | ≤ 0
HVRRSILALPLGVLL | 47

biological target: CaMyo5; assay: as above
Outline: as §1

Binder | SPOT peptide array binding signal intensity
AVPPPPPPPPLPESL | 29
HVRRSILALPLGVLL | 5.25

biological target: CaNbp2; assay: as above
Outline: as §1

Binder | SPOT peptide array binding signal intensity
AVPPPPPPPPLPESL | 23.5
HVRRSILALPLGVLL | 450

biological target: CaRvs167; assay: as above
Outline: as §1

Binder | SPOT peptide array binding signal intensity
AVPPPPPPPPLPESL | 3.67
HVRRSILALPLGVLL | 16.8

biological target: CaRvs167-3; assay: as above
Outline: as §1

Binder | SPOT peptide array binding signal intensity
AVPPPPPPPPLPESL | 1.5
HVRRSILALPLGVLL | 7.75

biological target: CaSho1; assay: as above
Outline: as §1

Binder | SPOT peptide array binding signal intensity
AVPPPPPPPPLPESL | 4.5
HVRRSILALPLGVLL | 439

biological target: CaSla1-D1-D2; assay: as above
Outline: as §1

Binder | SPOT peptide array binding signal intensity
AVPPPPPPPPLPESL | ≤ 0
HVRRSILALPLGVLL | ≤ 0

biological target: CaSla1-D3; assay: as above
Outline: as §1

Binder | SPOT peptide array binding signal intensity
AVPPPPPPPPLPESL | ≤ 0
HVRRSILALPLGVLL | 25

biological target: ScAbp1; assay: as above
Outline: as §1

Binder | SPOT peptide array binding signal intensity
AVPPPPPPPPLPESL | ≤ 0
HVRRSILALPLGVLL | 22

biological target: ScBbc1; assay: as above
Outline: as §1

Binder | SPOT peptide array binding signal intensity
AVPPPPPPPPLPESL | ≤ 0
HVRRSILALPLGVLL | ≤ 0

biological target: ScBem1-D1; assay: as above
Outline: as §1

Binder | SPOT peptide array binding signal intensity
AVPPPPPPPPLPESL | ≤ 0
HVRRSILALPLGVLL | 10

biological target: ScBzz1-D1; assay: as above
Outline: as §1

Binder | SPOT peptide array binding signal intensity
AVPPPPPPPPLPESL | 13
HVRRSILALPLGVLL | 12.5

biological target: ScBzz1-D2; assay: as above
Outline: as §1

Binder | SPOT peptide array binding signal intensity
AVPPPPPPPPLPESL | ≤ 0
HVRRSILALPLGVLL | 3.5

biological target: ScCyk3; assay: as above
Outline: as §1

Binder | SPOT peptide array binding signal intensity
AVPPPPPPPPLPESL | 1
HVRRSILALPLGVLL | 56

biological target: ScFus1; assay: as above
Outline: as §1

Binder | SPOT peptide array binding signal intensity
AVPPPPPPPPLPESL | ≤ 0
HVRRSILALPLGVLL | 522

biological target: ScHof1; assay: as above
Outline: as §1

Binder | SPOT peptide array binding signal intensity
AVPPPPPPPPLPESL | 13.5
HVRRSILALPLGVLL | 1.5

biological target: ScHse1; assay: as above
Outline: as §1

Binder | SPOT peptide array binding signal intensity
AVPPPPPPPPLPESL | 34
HVRRSILALPLGVLL | 772

biological target: ScLsb1; assay: as above
Outline: as §1

Binder | SPOT peptide array binding signal intensity
AVPPPPPPPPLPESL | ≤ 0
HVRRSILALPLGVLL | 5.5

biological target: ScLsb2; assay: as above
Outline: as §1

Binder | SPOT peptide array binding signal intensity
AVPPPPPPPPLPESL | ≤ 0
HVRRSILALPLGVLL | ≤ 0

biological target: ScLsb3; assay: as above
Outline: as §1

Binder | SPOT peptide array binding signal intensity
AVPPPPPPPPLPESL | ≤ 0
HVRRSILALPLGVLL | 182

biological target: ScLsb4; assay: as above
Outline: as §1

Binder | SPOT peptide array binding signal intensity
AVPPPPPPPPLPESL | ≤ 0
HVRRSILALPLGVLL | 15.5

biological target: ScMyo3; assay: as above
Outline: as §1

Binder | SPOT peptide array binding signal intensity
AVPPPPPPPPLPESL | 1190
HVRRSILALPLGVLL | ≤ 0

biological target: ScMyo5; assay: as above
Outline: as §1

Binder | SPOT peptide array binding signal intensity
AVPPPPPPPPLPESL | 712
HVRRSILALPLGVLL | ≤ 0

biological target: ScNbp2; assay: as above
Outline: as §1

Binder | SPOT peptide array binding signal intensity
AVPPPPPPPPLPESL | 22
HVRRSILALPLGVLL | 114

biological target: ScPex13; assay: as above
Outline: as §1

Binder | SPOT peptide array binding signal intensity
AVPPPPPPPPLPESL | 538
HVRRSILALPLGVLL | ≤ 0

biological target: ScRvs167; assay: as above
Outline: as §1

Binder | SPOT peptide array binding signal intensity
AVPPPPPPPPLPESL | 2.33
HVRRSILALPLGVLL | 22.2

biological target: ScSho1; assay: as above
Outline: as §1

Binder | SPOT peptide array binding signal intensity
AVPPPPPPPPLPESL | ≤ 0
HVRRSILALPLGVLL | 1000

biological target: ScSla1-D1-D2; assay: as above
Outline: as §1

Binder | SPOT peptide array binding signal intensity
AVPPPPPPPPLPESL | ≤ 0
HVRRSILALPLGVLL | 5

biological target: ScSla1-D3; assay: as above
Outline: as §1

Binder | SPOT peptide array binding signal intensity
AVPPPPPPPPLPESL | 1.25
HVRRSILALPLGVLL | 2

biological target: SpAbp1-D1; assay: as above
Outline: as §1

Binder | SPOT peptide array binding signal intensity
AVPPPPPPPPLPESL | 6
HVRRSILALPLGVLL | 124

biological target: SpBbc1; assay: as above
Outline: as §1

Binder | SPOT peptide array binding signal intensity
AVPPPPPPPPLPESL | 3
HVRRSILALPLGVLL | 2

biological target: SpBzz1-D1; assay: as above
Outline: as §1

Binder | SPOT peptide array binding signal intensity
AVPPPPPPPPLPESL | 3120
HVRRSILALPLGVLL | 30

biological target: SpBzz1-D2; assay: as above
Outline: as §1

Binder | SPOT peptide array binding signal intensity
AVPPPPPPPPLPESL | 4.25

biological target: SpCyk3; assay: as above
Outline: as §1

Binder | SPOT peptide array binding signal intensity
AVPPPPPPPPLPESL | ≤ 0

biological target: SpHof1; assay: as above
Outline: as §1

Binder | SPOT peptide array binding signal intensity
AVPPPPPPPPLPESL | ≤ 0

biological target: SpHof1-2; assay: as above
Outline: as §1

Binder | SPOT peptide array binding signal intensity
AVPPPPPPPPLPESL | ≤ 0

biological target: SpHof1-3; assay: as above
Outline: as §1

Binder | SPOT peptide array binding signal intensity
AVPPPPPPPPLPESL | ≤ 0

biological target: SpHse1; assay: as above
Outline: as §1

Binder | SPOT peptide array binding signal intensity
AVPPPPPPPPLPESL | 10.5

biological target: SpLsb1; assay: as above
Outline: as §1

Binder | SPOT peptide array binding signal intensity
AVPPPPPPPPLPESL | 4.75

biological target: SpLsb4; assay: as above
Outline: as §1

Binder | SPOT peptide array binding signal intensity
AVPPPPPPPPLPESL | 27

biological target: SpMyo1; assay: as above
Outline: as §1

Binder | SPOT peptide array binding signal intensity
AVPPPPPPPPLPESL | 980

biological target: SpNbp2; assay: as above
Outline: as §1

Binder | SPOT peptide array binding signal intensity
AVPPPPPPPPLPESL | 16

biological target: SpPex13; assay: as above
Outline: as §1

Binder | SPOT peptide array binding signal intensity
AVPPPPPPPPLPESL | ≤ 0

biological target: SpRvs167; assay: as above
Outline: as §1

Binder | SPOT peptide array binding signal intensity
AVPPPPPPPPLPESL | 64.7

biological target: SpSla1-D1-D2; assay: as above
Outline: as §1

Binder | SPOT peptide array binding signal intensity
AVPPPPPPPPLPESL | 1

biological target: SpSla1-D3; assay: as above
Outline: as §1

Binder | SPOT peptide array binding signal intensity
AVPPPPPPPPLPESL | ≤ 0
